Screening results from PubChem BioAssay.
RXFP1 ag = agonists of human relaxin receptor RXFP1; AID 2676; HEK293T-RXFP1 cAMP TR-FRET, 30 min; response scale: percent of porcine relaxin response, buffer zero; hit rate 0.3% among 370,000; Potency, µM (top dose mostly 57.5 µM), most hits filed as activators; Q9HBX9; note: nearly all actives have a fitted effect of over 60% in size
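Agonist response is measured as cAMP accumulation in an RXFP1-transfected HEK293T line under PDE4 inhibition. Values are scaled between buffer-only and 29 nM porcine relaxin, and EC50s come from standard Hill equation fits.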
RXFP1 antagonist = antagonists of human relaxin receptor RXFP1 | HEK293-RXFP1, relaxin-stimulated cAMP HTRF, 30 min; stronger effect = lower value | hit rate 0.59% among 350,000 | activity change, negative = inhibition, % at 57.5 µM;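 active = activity change of -60% or lower, but not beyond a set lower limit; inconclusive = change between -60% and -40%, or beyond the set limit; inactive = change above -40%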
gsp ag = agonists of gsp mutant (McCune-Albright syndrome) | Potency, µM (series often up to 76.9 µM), actives largely listed as activators | hit rate 0.13% among 340,000 | gsp mutant cells, cAMP HTRF, 30 min; active = well fitted activation curve with a large enough effect; inconclusive = small, poorly fitted or top-dose-only effect, or another doubt; inactive = no such curve, though single readings can be large or run the other way; cell line not stated here;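 note: phosphodiesterase inhibitor Ro 20-1724 added with compounds to block cAMP breakdown; nearly all actives have a fitted effect of over 60% in size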
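Cells in DMEM/10% FBS with G418 were pretreated with compounds in DMSO plus […] (300 uM stock) for 30 min at 37C. cAMP was measured by HTRF (cAMP-d2 plus anti-cAMP antibody-K) after 30 min at room temperature.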
gsp antag = gsp mutant antagonism | Potency, µM (titrated, usually from 76.9 µM), most hits filed as inhibitors | hit rate 0.4% among 340,000 | gsp-mutant cells, cAMP HTRF, 30 min | AID 624288; calls by dose curve; cell line not stated here;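 note: intracellular cAMP measured with PDE inhibitor Ro 20-1724 present during compound exposure; nearly all actives have a fitted effect of over 65% in size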
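Cells, 2000/well, grown 16–24 h in DMEM 10% FBS with 0.5 mg/ml G418, then compounds plus […] (300 uM addition stock), 30 min at 37C. cAMP read by HTRF (cAMP-d2 and anti-cAMP antibody-K in lysis buffer) after 30 min RT.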
p53 reactivation = restores transcriptional activity of mutant p53; hit rate 0.063% among 320,000; H1299 p53-A138V BP100-luciferase reporter, luminescence, 24 h; Potency, µM (titrated, usually from 92.2 µM), actives largely listed as activators; note: nearly all actives have a fitted effect of over 45% in size
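H1299 (p53-null), stable ts p53-A138V + BP100-Luc; 1000 cells/well, Opti-MEM/10% FBS; cpd 4 pt, 1:5; 24 h, 37 deg C, 5% CO2; detection reagent 10 min RT; luminescence.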
Tb PFK inh = blocks T. brucei phosphofructokinase | T. brucei PFK, ADP-Glo luminescence | AID 485367 | O15648 | Potency, µM (top dose mostly 57.5 µM), actives largely listed as inhibitors | hit rate 0.17% among 330,000; note: nearly all actives have a fitted effect of over 60% in size
Target sequence (O15648 whole entry, looked up): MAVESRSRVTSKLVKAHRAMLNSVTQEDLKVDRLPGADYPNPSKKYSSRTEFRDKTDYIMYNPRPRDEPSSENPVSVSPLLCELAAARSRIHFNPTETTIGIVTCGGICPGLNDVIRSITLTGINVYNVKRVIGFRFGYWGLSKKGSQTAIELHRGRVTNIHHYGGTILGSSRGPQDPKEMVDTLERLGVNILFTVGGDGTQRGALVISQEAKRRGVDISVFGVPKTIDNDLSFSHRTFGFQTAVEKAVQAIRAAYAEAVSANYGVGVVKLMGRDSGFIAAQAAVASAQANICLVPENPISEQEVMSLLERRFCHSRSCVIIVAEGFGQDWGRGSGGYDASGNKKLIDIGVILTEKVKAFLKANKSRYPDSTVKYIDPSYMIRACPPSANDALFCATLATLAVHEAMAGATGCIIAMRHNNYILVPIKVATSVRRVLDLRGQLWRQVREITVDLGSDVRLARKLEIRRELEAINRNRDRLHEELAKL
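Compounds were pin-transferred as a titration series up to 57 uM into substrate buffer (0.5 mM F6P, 0.1 mM ATP, pH 8.0), then 1.25 nM PFK was added and reactions ran 45 min before ADP-Glo detection.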
Large screens that a line does not name were inactive; ! = a repeat was not active. This is a sample that favours compounds with a hit; in the whole collection about 1.1% have one here. Unless noted, calls come from the whole dose curve; as a rule, active = well fitted curve in the direction sought with a large enough effect; inconclusive = small, poorly fitted or top-dose-only effect, or another doubt; inactive = no such curve, though single readings can be large; an effect the other way counts as inactive or inconclusive.

COc1ccc(NC(=O)C/C(C)=N/NC(=O)c2ccco2)c([N+](=O)[O-])c1	RXFP1 antagonist -66, gsp ag inconclusive
O=C1/C(=C/c2ccc(O)cc2)COc2ccccc21	p53 reactivation 39.8µM
CCN1/C(=C/C(C)=C/c2sc3ccccc3[n+]2CC)Sc2ccccc21	RXFP1 antagonist -119, gsp antag 35µM
N=C(N)SCc1cn(-c2ccccc2)nc1-c1ccc(Br)cc1	RXFP1 antagonist -79 (no result: gsp antag)
COc1ccc(S(=O)(=O)N2CCOC2CNC(=O)C(=O)NCCCN(C)C)cc1C (stereo unspecified)	none (no result: RXFP1 ag, p53 reactivation, Tb PFK inh)
Cc1ccc(C(=O)NNc2cc(N3CCCC3)nc(N3CCCC3)n2)cc1	RXFP1 antagonist -62
O=[N+]([O-])c1ccc(CS(=O)c2ccccc2)cc1 (stereo unspecified)	none (no result: RXFP1 ag, p53 reactivation, Tb PFK inh)
Cc1ccc(NC(=O)C2SC(=Nc3ccccc3)C(C(=O)Nc3ccc(Cl)cc3)=C2N)cc1 (stereo unspecified)	RXFP1 antagonist -66.4
C=CCn1cnc2scc(-c3ccc(C)cc3)c2c1=O	none
CC(C)(CO)Nc1ccc([N+](=O)[O-])cc1[N+](=O)[O-]	none
COc1ccc(C)cc1NC(=O)COC(=O)c1c(C)nn(-c2ccccc2)c1C	gsp antag 40µM
Cc1c(NC(=O)CN2CCN(c3ccc(F)cc3)CC2)c(=O)n(-c2ccccc2)n1C	none
O=C(Nc1cccc(C(F)(F)F)c1)c1cc(-c2ccc(Cl)cc2)on1	none (no result: RXFP1 antagonist, gsp ag, gsp antag, p53 reactivation, Tb PFK inh)
Cc1ccc2[nH]c(=O)c3cc(C(=O)NC4CCC(C)CC4)sc3c2c1 (stereo unspecified)	none (no result: RXFP1 antagonist, gsp ag, gsp antag, p53 reactivation, Tb PFK inh)
Cc1ccc(S(=O)(=O)N2CCC(C(=O)NCC3CC3)CC2)cc1	none
C[C@@]12C(=O)N(c3ccc(C(F)(F)F)cc3)C(=O)N1[C@@H]1c3ccccc3OC[C@@H]1[C@H]2c1ccccc1	gsp antag 32µM (no result: RXFP1 antagonist, gsp ag, p53 reactivation)
CCCCN1C(=O)C(NC(=O)CC(C)C)(C(F)(F)F)C2=C1CC(C)(C)CC2=O (stereo unspecified)	none
Cn1cc(S(=O)(=O)N2CCCC2)cc1C(=O)Nc1ccc(C(F)(F)F)cc1	none (no result: gsp ag, gsp antag, p53 reactivation, Tb PFK inh)
O=C(Nc1ccccc1N1CCOCC1)c1ccccc1NS(=O)(=O)c1ccc(F)c(F)c1	gsp antag 3.5µM
CSc1ccc(CCNC(=O)CCc2nnc3ccc(N4CCOCC4)nn23)cc1	gsp ag 16µM (no result: RXFP1 antagonist, p53 reactivation)
Cc1c(C#N)c2ncn(Cc3ccccn3)c(=O)c2n1-c1ccccc1	gsp antag 28µM
O=C(CNC(=O)c1ccccn1)N=Nc1c(O)[nH]c2ccccc12	none
COc1ccc(-c2[nH]nc3c2C(c2ccc(OC(=O)N4CCOCC4)cc2)C(C#N)=C(N)O3)cc1 (stereo unspecified)	none
COc1ccccc1CCNC(=O)Cn1ccc2cc(S(=O)(=O)N3CCCCCC3)ccc21	none (no result: gsp ag, gsp antag, p53 reactivation, Tb PFK inh)
CCC(=O)N1CCN(c2nc(CC)nc3sc4c(c23)CCCC4)CC1	gsp antag 20µM
O=C(c1cccc(C(F)(F)F)c1)N1CCc2c([nH]c3ccccc23)C1C(F)(F)F (stereo unspecified)	RXFP1 antagonist -92, gsp ag inconclusive
O=C(CSc1ccc2nnc(-c3ccc(F)cc3)n2n1)N1CCOCC1	gsp ag 20µM (no result: RXFP1 ag, RXFP1 antagonist, p53 reactivation, Tb PFK inh)
COc1ccc(NC(=O)CSCC(=O)NCc2cccc(C(F)(F)F)c2)cc1	none
CN(C)S(=O)(=O)c1ccc(Cl)c(NC(=O)CN2CCN(Cc3ccc4c(c3)OCO4)CC2)c1	gsp antag 11µM
Nc1c(O)ccc2c1C(=O)c1ccccc1C2=O	RXFP1 antagonist -80, gsp antag 25µM
CCCCS(=O)(=O)c1oc(-c2ccc(F)cc2)nc1S(=O)(=O)c1ccc(C)cc1	RXFP1 antagonist -72 (no result: gsp ag, gsp antag, p53 reactivation, Tb PFK inh)
CCCC(=O)NNc1c2ccccc2nc2ccccc12	none
CCOC(=O)N1CCN(c2ncnc3nc[nH]c23)CC1	gsp ag 20µM (no result: RXFP1 antagonist)
COc1cc(CN2CCc3nc(N4CCN(c5ccccn5)CC4)ncc3C2)cc(OC)c1OC	RXFP1 antagonist -78.6 (no result: gsp ag, gsp antag, p53 reactivation, Tb PFK inh)
O=C(Nc1cccc(Cl)c1)c1ccccc1	none (no result: RXFP1 antagonist)
Cc1ccc(-c2nn(-c3ccccc3)cc2/C=C2\SC(=S)N(CC(=O)O)C2=O)cc1	gsp antag inconclusive
CC(C)(C)c1cc(CN2CCN(CCO)CC2)cc(C(C)(C)C)c1O	p53 reactivation inconclusive
CC(=O)c1sc(C(C)(C)C)cc1NC(=O)CCC(=O)O	RXFP1 ag inconclusive, gsp ag 8.9µM
O=C(COC(=O)CCc1nc2ccccc2s1)NC(=O)NCc1ccco1	gsp antag 11.2µM
CC1=NN(C(N)=S)C(=O)C1N=Nc1ccc(O)cc1 (stereo unspecified)	none
Cc1cccc(Nc2nc3c(s2)CCCC3)c1	p53 reactivation inconclusive
CCOC(=O)c1ccc(NC(=O)c2sc3nc(N4CCOCC4)c4c(c3c2N)CCCC4)cc1	gsp ag 18µM
O=C(O)c1cc(-c2ccc(/C=c3\sc4nc5ccc(Br)cc5n4c3=O)o2)ccc1Cl	Tb PFK inh 0.85µM (no result: RXFP1 antagonist, gsp ag, gsp antag, p53 reactivation)
COc1ccc(CCCNC(=O)C2CCC(=O)N(Cc3ccc(Cl)cc3)C2)cc1 (stereo unspecified)	none (no result: p53 reactivation)
Cc1ccc(N(CC(=O)NC(C)(C)C)C(=O)CCC(=O)Nc2ccccn2)c(C)c1	none (no result: RXFP1 ag, gsp antag, p53 reactivation, Tb PFK inh)
Cc1cc(CSc2ccccc2C(=O)O)on1	none
CCOc1ccccc1CN1CCc2nc(N3CCN(c4ccccc4F)CC3)ncc2C1	RXFP1 antagonist -60.0 (no result: gsp ag, gsp antag, p53 reactivation, Tb PFK inh)
O=C(O)c1ccc(Nc2nc3c(s2)CCCC3)cc1	gsp ag 10µM
O=C(Nc1nc(-c2cccs2)cs1)c1ccc([N+](=O)[O-])o1	gsp antag 35µM
CC(=O)NC(Cc1c[nH]c2ccccc12)C(=O)NCCc1ccccn1 (stereo unspecified)	none
COc1ccc([C@@H]2[C@@H]3C(=O)N(C(C)(C)C)C(=O)[C@@H]3[C@]3(C)C(=O)N(c4cccc(C)c4)C(=O)N23)cc1	gsp antag inconclusive (no result: RXFP1 antagonist, gsp ag, p53 reactivation)
O=C1c2cccc(NCCCNCCO)c2C(=O)c2cccc(NCCCNCCO)c21	RXFP1 antagonist inconclusive, gsp antag 40µM (no result: RXFP1 ag, p53 reactivation, Tb PFK inh)
CC1(C)SC2c3ccccc3C(=O)N2[C@@H]1C(=O)NCCCN1CCOCC1 (stereo partly specified)	none
CC(C)c1ccc(/C=C(/C#N)c2nnc(NC(=O)c3ccccc3)s2)cc1	none
CCn1ccc2c(OCC(=O)NCc3ccc(F)cc3)cccc2c1=O	none (no result: RXFP1 antagonist, gsp ag, gsp antag, p53 reactivation, Tb PFK inh)
Cn1c(=O)c([N+](=O)[O-])c(NCCCn2ccnc2)c2ccccc21	none
CNc1ncnc(Sc2nc(N)nc3nc[nH]c23)c1[N+](=O)[O-]	gsp ag inconclusive (no result: RXFP1 ag, p53 reactivation, Tb PFK inh)
CN(Cc1ccccc1)C(=O)c1ccccc1C(=O)O	gsp ag inconclusive
CCCCC(=O)OC1=C(C(=O)c2ccccc2)N(CC)S(=O)(=O)c2ccccc21	RXFP1 antagonist inconclusive (no result: gsp ag, gsp antag, p53 reactivation, Tb PFK inh)
